# Test results: PubChem BioAssay (Tox21)
# Records with an inconclusive call do not appear. Where a call stands in place of a potency, no number is given. Active and inactive are the calls of the source. The call rests on the fitted dose curve; in most records, active means well fitted inhibition curve with a large enough effect in the repeat runs; inconclusive means weak or mixed curves; inactive means no such curve, though single readings can be large or run the other way.
# Molecular target: Cytochrome P450 2D6 (Homo sapiens) (UniProt P10635)
# Sequence (P10635 whole entry, looked up): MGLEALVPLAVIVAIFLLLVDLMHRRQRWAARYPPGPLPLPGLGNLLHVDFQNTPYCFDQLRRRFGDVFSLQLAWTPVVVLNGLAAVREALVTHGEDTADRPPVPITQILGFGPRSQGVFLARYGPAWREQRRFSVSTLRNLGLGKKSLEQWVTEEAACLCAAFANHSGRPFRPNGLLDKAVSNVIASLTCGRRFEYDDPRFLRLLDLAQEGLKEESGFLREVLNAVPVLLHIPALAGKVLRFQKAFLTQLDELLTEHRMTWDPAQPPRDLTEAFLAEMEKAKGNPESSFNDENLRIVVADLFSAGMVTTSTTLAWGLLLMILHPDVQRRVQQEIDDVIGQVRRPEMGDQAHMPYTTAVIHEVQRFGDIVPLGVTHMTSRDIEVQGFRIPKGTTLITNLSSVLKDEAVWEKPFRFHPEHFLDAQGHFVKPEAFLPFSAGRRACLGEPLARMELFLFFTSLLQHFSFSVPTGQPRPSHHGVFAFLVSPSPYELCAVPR
# Assay: Cytochrome P450 Family 2 Subfamily D Member 6 (CYP2D6) small molecule antagonists: luciferase reporter qHTS assay (AID 1671196); further: nearly all actives have a fitted effect of over 50% in size
# Conditions: P450-Glo CYP2D6 enzyme assay, luciferin luminescence, 1 h; series mostly up to 115 µM
# Procedure, shortened: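 Luminogenic proluciferin substrate, CYP2D6 enzyme; 10 min RT preincubation with compound, NADPH regeneration system added, 1 h RT. Stop/detection reagent, 20 min RT, luminescence read (RLU). Signal proportional to CYP activity.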
# Potency means the concentration at half of the fitted maximal effect.
row,SMILES,Potency
1,[O]=[Cr](=[O])([OH])[O][Cr](=[O])(=[O])[OH],inactive
2,CCN1CCC2(CC1)COc1cc3c(cc12)N(C(=O)c1ccc(-c2ccc(-c4nnc(C)o4)cc2C)cc1)CC3,32.8 µM (active)
3,CCOC(=O)Cc1ccccc1,inactive
4,Oc1cc(Cl)cc(Cl)c1,71.7 µM (active)
5,ClC1=C(Cl)[C@]2(Cl)[C@@H]3[C@H]4C[C@H]([C@@H]5O[C@H]45)[C@@H]3[C@@]1(Cl)C2(Cl)Cl,inactive
6,COC(=O)C(C)N(C(=O)c1ccco1)c1c(C)cccc1C (configuration not stated),inactive
7,[F][Sn]([c]1ccccc1)([c]1ccccc1)[c]1ccccc1,2.83 µM (active)
8,N#Cc1c2ccccc2cc2ccccc12,inactive
9,N#CCCl,29.5 µM (active)
10,COP(=S)(OC)Oc1nc(Cl)c(Cl)cc1Cl,inactive
11,c1ccc2nc(N3CCNCC3)ccc2c1,inactive
12,CC(O)C(=O)[O][Hg][c]1ccccc1 (configuration not stated),0.448 µM (active)
13,CNC(C)(C)Cc1ccccc1,9.77 µM (active)
14,Nc1nc(N)c(N)c(N)n1,inactive
15,CCC[CH2][Sn]([CH2]CCC)([CH2]CCC)[CH2]CCC,20 µM (active)
16,COC(=O)c1ccccc1S(=O)(=O)NC(=O)Nc1nc(C)nc(OC)n1,8.88 µM (active)
17,CC(C)N(C(=O)SC/C(Cl)=C/Cl)C(C)C,inactive
18,c1cc[n+]2c(c1)-c1cccc[n+]1CC2,7.76 µM (active)
19,CC1CCCC1,inactive
20,[O-][Cl+3]([O-])([O-])O,inactive

# Molecular target: Cytochrome P450 2C19 (Homo sapiens) (UniProt P33261)
# Sequence (P33261 whole entry, looked up): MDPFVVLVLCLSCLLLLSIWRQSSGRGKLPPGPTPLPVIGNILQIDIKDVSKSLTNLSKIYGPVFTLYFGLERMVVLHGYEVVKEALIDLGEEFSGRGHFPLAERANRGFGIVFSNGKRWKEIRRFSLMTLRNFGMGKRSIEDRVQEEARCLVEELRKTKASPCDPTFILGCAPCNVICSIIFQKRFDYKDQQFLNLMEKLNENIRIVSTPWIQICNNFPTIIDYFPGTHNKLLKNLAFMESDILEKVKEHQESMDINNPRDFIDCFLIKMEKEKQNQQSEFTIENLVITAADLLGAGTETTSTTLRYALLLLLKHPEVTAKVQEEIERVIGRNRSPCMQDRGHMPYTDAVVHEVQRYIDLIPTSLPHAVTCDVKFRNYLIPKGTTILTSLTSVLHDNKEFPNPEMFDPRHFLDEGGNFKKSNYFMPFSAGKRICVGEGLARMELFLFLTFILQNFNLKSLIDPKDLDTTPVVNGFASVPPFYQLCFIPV
# Assay: Cytochrome P450 Family 2 Subfamily C Member 19 (CYP2C19) small molecule antagonists: luciferase reporter qHTS assay (AID 1671197); further: nearly all actives have a fitted effect of over 65% in size
# Conditions: P450-Glo CYP2C19 enzyme, luciferin luminescence, 1 h; series mostly up to 115 µM
# Procedure, shortened: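 P450-Glo CYP2C19 screening system; proluciferin substrate; DMSO compound stocks; 10 min RT preincubation; NADPH regeneration, 1 h at 37C; luciferin detection reagent, 20 min RT; luminescence as RLU.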
row,SMILES,Potency
1,Brc1cccc(-c2ccccc2)c1,inactive
2,COc1ccc2c3c1O[C@H]1[C@H](O)CC[C@H]4[C@@H](C2)N(C)CC[C@@]341,inactive
3,N#CC(C#N)=NNc1cccc(Cl)c1,79.6 µM (active)
4,c1ccc2c(c1)cc1ccc3cccc4ccc2c1c34,inactive
5,ClC1(Cl)C2(Cl)C3(Cl)C4(Cl)C(Cl)(Cl)C5(Cl)C3(Cl)C1(Cl)C5(Cl)C24Cl (configuration not stated),inactive
6,C[N+]1(C)[C@@H]2CC[C@H]1CC(OC(=O)C(CO)c1ccccc1)C2 (some centres not stated),inactive
7,CCCCCON=O,inactive
8,C=CC(=O)[O][Sn]([CH2]CCC)([CH2]CCC)[CH2]CCC,0.894 µM (active)
9,CC[N+]1(CC)CCC(OC(=O)C(O)(c2ccccc2)c2ccccc2)C1 (configuration not stated),inactive
10,COP(=S)(NC(C)C)Oc1ccc(C)cc1[N+](=O)[O-] (configuration not stated),0.283 µM (active)
11,O=[N+]([O-])c1ccc(CCl)cc1,inactive
12,c1ccc(Nc2ccc(Nc3ccccc3)cc2)cc1,12.6 µM (active)
13,O=c1c2ccccc2c(=O)c2c1cc(Cl)c1[nH]c3c([nH]c12)c(Cl)cc1c(=O)c2ccccc2c(=O)c13,inactive
14,CC(C)N(C(=O)CCl)c1ccccc1,39.9 µM (active)
15,NC1CCC(CC2CCC(N)CC2)CC1 (configuration not stated),inactive
16,CN1C(=O)[C@@H](NC(=O)c2cc3ccccc3[nH]2)N=C(c2ccccc2)c2ccccc21,inactive

row,SMILES,Potency
1,CCNc1nc(NC(C)C(C)C)nc(SC)n1 (configuration not stated),39.9 µM (active)
2,[O]=[Cr](=[O])([OH])[O][Cr](=[O])(=[O])[OH],inactive
3,CCN1CCC2(CC1)COc1cc3c(cc12)N(C(=O)c1ccc(-c2ccc(-c4nnc(C)o4)cc2C)cc1)CC3,23.2 µM (active)
4,CCOC(=O)Cc1ccccc1,inactive
5,Oc1cc(Cl)cc(Cl)c1,inactive
6,ClC1=C(Cl)[C@]2(Cl)[C@@H]3[C@H]4C[C@H]([C@@H]5O[C@H]45)[C@@H]3[C@@]1(Cl)C2(Cl)Cl,63.3 µM (active)
7,COC(=O)C(C)N(C(=O)c1ccco1)c1c(C)cccc1C (configuration not stated),11.2 µM (active)
8,[F][Sn]([c]1ccccc1)([c]1ccccc1)[c]1ccccc1,3.99 µM (active)
9,N#Cc1c2ccccc2cc2ccccc12,inactive
10,N#CCCl,37.1 µM (active)
11,COP(=S)(OC)Oc1nc(Cl)c(Cl)cc1Cl,79.6 µM (active)
12,CC(O)C(=O)[O][Hg][c]1ccccc1 (configuration not stated),6.33 µM (active)
13,CNC(C)(C)Cc1ccccc1,inactive
14,CCC[CH2][Sn]([CH2]CCC)([CH2]CCC)[CH2]CCC,35.6 µM (active)
15,COC(=O)c1ccccc1S(=O)(=O)NC(=O)Nc1nc(C)nc(OC)n1,35.3 µM (active)
16,CC1CCCC1,17.6 µM (active)
